Where “and” joins values, the source holds several entries; their conditions need not be identical. Equal values may be shown once. Results filed as inconclusive are left out. Entries that show only a call come without a potency. Calls of active or inactive are those of the source. Calls follow the shape of the dose curve; as a rule, active = well fitted cell-killing curve with a large enough effect in the repeat runs; inconclusive = weak or mixed curves, or effect the other way; inactive = flat fitted curve, though single readings scatter.
Assay: cAMP Responsive Elements (CRE) small molecule agonists, cell-based qHTS assay: qHTS cell viability counter screen (AID 2060914); also: nearly all actives have a fitted effect of over 50% in size
Settings: CRE-bla HEK293T viability, CellTiter-Glo luminescence, 5 h; series mostly up to 92.4 µM
How it was run: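 CRE-bla HEK293T cells in 10% dialyzed FBS medium were exposed to compounds for 3 h at 37C after 18 h plating. CellTiter-Glo was then added in the same wells, and luminescence was read after 30 min at room temperature.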
Potency is read from the fitted curve at half-maximal effect.

SMILES	Potency
C[C@]12CCC(=O)C[C@@H]1CC[C@@H]1[C@@H]2CC[C@]2(C)[C@@H](O)CC[C@@H]12	inactive
O=[N+]([O-])c1cccc2ccccc12	inactive
NC1(c2ccccc2)CCCCC1	inactive
CCOP(=S)(OCC)SC(CCl)N1C(=O)c2ccccc2C1=O (stereo not drawn)	inactive
CCCC[N+]1(C)CCCCC1	inactive
CCCCCCCCCCCCCCCC[N+](C)(C)C	29.5 µM (active) and 61.1 µM (active) and 26.6 µM (active)
CCC(C)(NC(=O)c1cc(Cl)c(C)c(Cl)c1)C(=O)CCl (stereo not drawn)	inactive
O=P(Cl)(Cl)Cl	inactive
CC(C)[C@]12CC(=O)[C@H](C)[C@H]1C2	inactive
CCCCCCOC(=O)c1ccccc1C(=O)OCCCCCC	inactive
C=CCc1cc(OC)c2c(c1)OCO2	inactive
Clc1cccc(Cl)c1	inactive
CC(C)COP(=O)(OCC(C)C)OCC(C)C	inactive
Nc1c(Cl)cc([N+](=O)[O-])cc1Cl	inactive
CCCSP(=O)(OCC)SCCC	inactive
CC(=O)[O-].[Tl+]	inactive
O=C(N[C@H](c1ccccc1)[C@@H]1CN2CCC1CC2)c1c(Cl)ccc(C(F)(F)F)c1Cl	inactive
O=C1CC[C@@]2(O)[C@H]3Cc4ccc(O)c5c4[C@@]2(CCN3CC2CC2)[C@H]1O5	inactive
CC(C)O.CC(C)O.OCCN(CCO)CCO.OCCN(CCO)CCO.[Ti]	inactive
Oc1c(Br)c(Br)c(Br)c(Br)c1Br	inactive
Oc1cc(Cl)c(Cl)c(Cl)c1Cl	inactive
N#CCCl	inactive
CCCCc1c(C)nc(NCC)[nH]c1=O	inactive

— PubChem BioAssay (Tox21)
